Source: PubChem (National Center for Advancing Translational Sciences (NCATS))
The list is not random: actives were taken first. Their share in the collection is about 8.2%.
MCF10A rerep = DNA re-replication induction in MCF 10a cells | 2.9% of 350,000 active | MCF 10A DNA re-replication, Hoechst nuclear intensity, 48 h | Potency, µM (series often up to 46.1 µM), actives largely listed as activators; note: nearly all actives have a fitted effect of over 50% in size
KB-3-1 cytotox = KB-3-1 parental cell cytotoxicity. KB-3-1 viability, CellTiter-Glo ATP luminescence, 72 h. Potency, µM (highest dose often 46.1 µM), actives largely listed as cytotoxic. 1.4% of 400,000 active; note: nearly all actives have a fitted effect of over 60% in size
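Screening of KB-3-1 cells (DMEM, 10% FBS, phenol-red free) ran from lowest to highest compound concentration; after 72 h at 37 °C viability was read luminescently and curves fitted.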
KB-V1 cytotox = kills drug-selected multidrug resistant KB-V1 cells; KB-V1 MDR cells viability, CellTiter-Glo, 72 h; Potency, µM (top dose mostly 46.1 µM), usual class: cytotoxic; 3.4% of 400,000 active; note: nearly all actives have a fitted effect of over 60% in size
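KB-V1 cells (P-gp-expressing MDR subline of KB-3-1) in phenol-red-free DMEM with 10% FBS were exposed to library compounds over a concentration series for 72 h at 37 degrees C. Viability read by CellTiter-Glo luminescence; concentration-effect curves fitted after normalization.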
SW480 rereplic = induces DNA re-replication in SW480 colon adenocarcinoma cells | SW480 DNA re-replication, Hoechst DNA content imaging, 48 h | Potency, µM (doses to about 46.1 µM), usual class: activators | 1.8% of 340,000 active | AID 624297; note: nearly all actives have a fitted effect of over 55% in size
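250 cells/well; 23 nL cpd via pin tool; 48 hr, 37 C, 5% CO2; Hoechst 40 min; imager read of total nuclear intensity, ex 405/em 500-530 nm.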
ELG1 DNA repair = blocks ELG1-dependent DNA repair in HEK293T cells | HEK293T ELG1-luciferase reporter, luminescence, 16 h; DNA damage induced by 5-fluorouridine | 2.3% of 330,000 active | Potency, µM (titrated, usually from 46.1 µM), actives largely listed as inhibitors; note: nearly all actives have a fitted effect of over 55% in size
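Cells (2,000 per well) received 5-fluorouridine plus test compound or DMSO and were incubated 16 hr at 37 °C, 5% CO2. Luciferase activity was read by luminescence 30 min after ONE-Glo addition; signal suppression marked inhibition of damage-induced ELG1 function.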
Hits are given with their value; 0 = inactive; ? = inconclusive; - = no result given; [ ] = another dose, or the depositor's remark. Calls come from the whole dose curve; as a rule, active = well fitted curve in the direction sought with a large enough effect; inconclusive = small, poorly fitted or top-dose-only effect, or another doubt; inactive = no such curve, though single readings can be large; an effect the other way counts as inactive or inconclusive.

SMILES	MCF10A rerep	KB-3-1 cytotox	KB-V1 cytotox	SW480 rereplic	ELG1 DNA repair
CCn1nc(NC(=O)C2CCCO2)c2cc3cccc(C)c3nc21 (stereo unspecified)	?	0	0	18µM	?
CCCCOc1ccc(C(=O)NCC(=O)N2CC=C(c3ccccc3)CC2)cc1	0	0	0	0	0
O=C(OCC(=O)N1CCCC1)c1cc(=O)c2ccccc2o1	?	0	0	0	?
CCn1c2c(c(=N)c3ccccc31)CCC2	0	?	0	0	20.6µM
CCN(CCCn1c(=S)[nH]c2ccc(N3CCOCC3)cc2c1=O)c1ccccc1	18µM	0	?	?	?
COc1ccc(Oc2nc3c(c(=O)n(C)c(=O)n3C)n2Cc2ccccc2)cc1	0	0	?	0	0
Cc1ccc(Cn2c(=N)c(C(=O)NCc3ccco3)cc3c(=O)n4ccccc4nc32)cc1	11µM	?	0	3.5µM	?
Cc1[nH]n(-c2ccccc2)c(=O)c1/C=N/O	?	0	0	?	0
C=C1C(=O)O[C@H]2C[C@]3(C)C([C@@H](OC(=O)/C(C)=C/C)[C@H]12)[C@](C)(O)CC[C@H]3O (stereo partly specified)	0	0	0	0	0
O=C(c1ccccc1)N1CCN(C(=O)c2ccc([N+](=O)[O-])cc2)CC1	?	?	0	0	0
CCC(=O)N1c2ccccc2CC1C(=O)NCc1cc(Br)ccc1OC (stereo unspecified)	-	0	0	-	-
Cn1c(=O)c2c(ncn2CC(=O)Nc2cc(Cl)cc(Cl)c2)n(C)c1=O	-	0	0	-	-
CCOC(=O)c1c(C)nc2c(c1-c1ccc(OC)cc1)C(=O)CC(C)(C)C2	?	0	?	0	?
Cc1ccc(Oc2ccc(S(=O)(=O)N3CCOCC3)cc2C(N)=O)c(-n2nc3ccccc3n2)c1	4.6µM	6.5µM	18µM	5.2µM	?
O=C(COC(=O)c1ccc(NS(=O)(=O)c2cccs2)cc1O)NCc1ccccc1	2.3µM	5.8µM	13µM	7.3µM	0
COc1ccc(-n2c(Cc3cccn3C)nnc2SCC(=O)NCCc2ccccc2)cc1	0	0	9.2µM	0	0
CC(C)N1C(=O)/C(=C/c2nc3ccccc3c(=O)n2-c2ccccc2)c2ccccc21	16µM	?	?	?	21µM
COc1ccc(-c2ccc(-c3noc(C)n3)c(OC)n2)cc1	0	0	0	0	?
COc1cccc(-c2ccc(C#N)c(OC(=O)c3c(Cl)cccc3Cl)n2)c1	0	0	16µM	0	?
COc1cc(OC)c(OC)cc1/C=C/c1cc(C(F)(F)F)[nH]c(=O)n1	23µM	?	0	18µM	0
CCOC(=O)CSC1=C(C#N)C(c2ccccc2OCC)C(C#N)C(=O)N1 (stereo unspecified)	?	0	0	18µM	0
COc1cccc(S(=O)(=O)N(C)C[C@H]2Oc3cc(Br)ccc3S(=O)(=O)N([C@@H](C)CO)C[C@H]2C)c1	-	0	9.2µM	-	-
COc1cc(C2C3=C(COC3=O)Oc3cc4c(cc32)OCO4)ccc1O (stereo unspecified)	?	3.66µM	4.61µM	1.84µM	-
C(=N\NC1=Nc2cccc3cccc1c23)/c1ccccn1	?	23µM	?	0	?
O=C1C(NS(=O)(=O)c2ccc(Br)cc2)=C(N2CCCCC2)C(=O)c2ccccc21	0	0	0	0	0
SMILES	MCF10A rerep	KB-3-1 cytotox	KB-V1 cytotox	SW480 rereplic	ELG1 DNA repair
CCOc1ccc2nc(SCC(=O)N3CCCCCC3)c(C#N)cc2c1	0	0	0	0	0
CCCC(C(=O)NCc1ccco1)N(C(=O)CNS(=O)(=O)c1ccccc1)c1ccc(OC)cc1 (stereo unspecified)	0	0	0	0[1.84 µM]	0
Cc1ccc(NS(=O)(=O)c2cccc(C(=O)NC3CCN(Cc4ccccc4)CC3)c2)cc1	?	?	?	0	-
COc1cccc(Nc2nc3ccc(C(=O)c4ccccc4)cc3n3cnnc23)c1	9.2µM	0	0	18µM	0
CCn1c(=O)c2cc(C(=O)NCc3ccc(F)cc3Cl)sc2c2ccccc21	-	0	0	-	-
O=C(c1ccc2c(Cl)c3c(nc2c1)CCCC3)N1CCN(c2cccc(C(F)(F)F)c2)CC1	-	0	?	-	-
CCOc1ccccc1NC(=O)CSc1nc2nc(-c3cccs3)cc(C(F)(F)F)c2c(=O)[nH]1	16µM	0	0	0	0
COc1cc(C(=O)N=c2sccn2C)c([N+](=O)[O-])cc1OC	0	0	0	0	0
COc1ccc(N/C=C/C(=O)c2ccc(OC)c(OC)c2)cc1	21µM	0	?	0	?
CCCCC(=O)Nc1nc(C)c(-c2csc(Nc3cc(OC)ccc3OC)n2)s1	?	?	0	0	18.4µM
Cc1ccc(-c2nn(-c3ccccc3)cc2/C=C2\SC(=S)N(CC(=O)O)C2=O)cc1	0	0	0	0	0
O=C(COc1ccc(Cl)cc1Cl)NNC(=S)Nc1ccc(F)cc1	0	0	21µM	0	0
O=C(O)CSc1cc(NS(=O)(=O)c2cccc([N+](=O)[O-])c2)c2ccccc2c1O	2.06µM	?	5.8µM	20.6µM	23.1µM
COCCN(CCOC)c1nc(-c2ccc(Cl)cc2)nc2ccccc12	?	0	?	0	?
Cc1ccc(-n2c(SCC(=O)N3CC(=O)Nc4ccccc43)nc3ccccc3c2=O)cc1	0	?	18µM	0	18µM
COc1ccc(/C=N/N(C)C2=NS(=O)(=O)c3ccccc32)cc1	0	0	0	0	0
CCC(C)c1ccc(NC(=S)NCc2ccccc2OC)cc1 (stereo unspecified)	18µM	0	?	0	?
Nc1cc(N)nc(SCc2ccccc2)n1	0	0	0	0	?
COc1ccc(NC(=O)C2CC3C=CC2C3)c([N+](=O)[O-])c1 (stereo unspecified)	0	0	20.6µM	0	-
Cn1cccc1-c1nc2ccccc2n1Cc1ccccc1	11µM	0	?	0	?
O=C(c1ccoc1)N1CCN(c2cc(-c3ccccc3)nc3cc(-c4ccccc4)nn23)CC1	-	16µM	?	-	-
CCC(=O)c1ccc(OC)c(OC)c1OCc1ccccc1	0	0	0	0	-
O=C(Nc1cc(Cl)cc(Cl)c1)c1coc(=O)c(Br)c1	?	0	0	?	0
CN(Cc1c(F)cccc1Cl)c1ccc(S(=O)(=O)N2CCOCC2)cn1	0	?	18µM	0	?
CN(C)c1ccc(C=c2c3ccccc3n3c2cc(-c2ccccc2)[n+]3C)cc1	0	?	16µM	?	-
